GRIN3A LBD mod – modulates the human NR3A ligand-binding domain; NR3A LBD differential scanning fluorimetry, Tm shift; 0% = protein alone, 100% = glycine-bound protein; Tm shift relative to glycine control, % at 25 µM; hit rate 2.5% among 340,000; AID 1259313;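 active = melting temperature shift of at least 10% of the positive control shift, at one fixed dose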
Yeast superoxide – caloric restriction mimetics inhibiting age-related superoxide in yeast | hit rate 0.18% among 330,000 | superoxide response (% of plate mean), % at 10 µM | S. cerevisiae aged cells, superoxide DHE fluorescence; active compounds read low;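 active = superoxide response under a set limit, about three screen SD below normal, cut at about 65% in these data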;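 also: yeast aged for seven days with compound at 30 °C before DHE staining; 100% = average MFI of all compound-treated wells on the plate with controls excluded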
dFosB act-1 – activators of mouse delta FosB homodimer. hit rate 0.99% among 340,000. activation, % at 25 µM. purified delta FosB, TAMRA-CDK5 oligo fluorescence polarization; percent of positive-control signal above neutral wells;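 active = mean activation above about 17%, with every replicate also reaching it, limit read from the data, passing the limit was not always enough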
Target sequence (P13346 whole entry, looked up): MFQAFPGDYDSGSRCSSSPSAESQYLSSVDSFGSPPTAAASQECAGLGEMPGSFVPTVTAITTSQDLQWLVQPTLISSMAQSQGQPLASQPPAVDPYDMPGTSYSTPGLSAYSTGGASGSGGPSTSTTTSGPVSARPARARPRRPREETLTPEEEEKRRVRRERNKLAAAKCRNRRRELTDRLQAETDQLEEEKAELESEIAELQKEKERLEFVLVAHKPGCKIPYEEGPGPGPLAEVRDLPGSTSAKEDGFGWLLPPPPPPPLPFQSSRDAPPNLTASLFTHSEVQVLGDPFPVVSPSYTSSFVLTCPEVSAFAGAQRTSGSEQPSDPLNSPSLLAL
NALP1 yeast inh – NALP1 inhibition. AID 2071. inhibition, % at 10 µM. hit rate 0.61% among 280,000. S. cerevisiae NALP1/ASC/caspase-1 growth, X-gal OD620, 72 h; in the data active = inhibition mostly above about 24%, no sharp cut-off; inactive = mostly below about 32%
UBC13 polyUb – human UBC13 polyubiquitination inhibition; P61088; UBC13 polyubiquitin chain formation, TR-FRET; inhibition, % at 20 µM; hit rate 0.47% among 330,000; in the data active = inhibition above about 45%, passing the limit was not always enough
Target sequence (P61088 whole entry, looked up): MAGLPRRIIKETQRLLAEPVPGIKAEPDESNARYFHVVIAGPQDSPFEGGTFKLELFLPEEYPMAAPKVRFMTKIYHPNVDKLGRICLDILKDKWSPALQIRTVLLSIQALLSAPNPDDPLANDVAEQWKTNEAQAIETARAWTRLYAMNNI
dFosB act-2 – enhances mouse delta FosB homodimer binding to DNA | shares compounds with dFosB act-1 | activation, % at 24.9 µM | purified delta FosB, TAMRA-CDK5 oligo fluorescence polarization; normalised: neutral wells 0, positive control 100 | 2,400 tested, under 10 active;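 active = highest replicate activation at or above 34% and every replicate reaching that threshold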;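 also: higher polarization means more probe DNA bound by delta FosB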
Starred values were filed as active, the others as inactive; ? = inconclusive; · = no result given. Most compounds without a hit are left out; they make up all but 4.3% or so of the library.

SMILES	GRIN3A LBD mod	Yeast superoxide	dFosB act-1	NALP1 yeast inh	UBC13 polyUb	dFosB act-2
COc1ccc(NC(C)=O)cc1NC(=O)CSc1nnc(-c2ccccc2)n1N	-3.8	101.8	-0.2	20.3	-14.7	·
Fc1cccc(/C=N/Nc2nncc3ccccc23)c1	1.2	94.9	1.8	12.2	-9.3	·
CC(=O)c1ccc(NC(=O)c2cccs2)cc1	-20.6	87.1	-7.8	7.5	0.7	·
Cc1cccc(N2CCN(S(=O)(=O)c3c(C(=O)N4CCCCC4)c(C)n(C)c3C)CC2)c1C	-0.7	101.5	-19.4	8.4	4.4	·
Cc1cc(=O)oc2cc(NS(=O)(=O)c3ccccc3)ccc12	-0.6	107.0	-14.5	13.9	11.6	·
O=C(Nc1nccs1)c1ccc(S(=O)(=O)N2CCOCC2)cc1	0.4	99.0	-4.2	0.7	-6.3	·
COc1cc(/C=N/NC(=O)c2cccnc2)ccc1OCC(=O)Nc1ccc(C)cc1	-23.3	95.3	?	28.5	-1.0	·
CC(C)NC(=O)N(C)C[C@H]1Oc2ccc(NC(=O)c3ccncc3)cc2C(=O)N([C@H](C)CO)C[C@@H]1C	1.1	124.3	-3.9	·	-3.4	·
CCCNC(=O)NS(=O)(=O)c1ccc(Cl)cc1	-1.7	91.0	4.8	17.1	7.2	·
Cc1ccccc1Cn1c(=O)n(-c2ccccc2)c(=O)c2ccc(C(=O)NCc3ccco3)cc21	·	96.7	45.4*	27.3	-15.3	1.0
CN1/C(=C/C=N/n2cnnc2)C(C)(C)c2ccccc21	0.2	81.3	20.1*	18.0	-0.2	-0.2
O=C(NC1=NCCS1)c1cccs1	3.9	89.8	26.8*	5.8	-0.8	2.2
O=C(Cc1nnc(NC(=O)c2ccccc2)s1)N/N=C/c1ccco1	0.0	96.5	21.0*	12.5	2.3	3.7
COc1ccc(-c2nc3ccccc3o2)cc1NC(=O)c1ccc(Br)o1	-0.4	95.8	73.0*	2.5	0.7	-0.7
Cc1cc(OC(C)C(=O)N2CCN(c3ccc(F)cc3)CC2)c2c(C)c(C)c(=O)oc2c1 (configuration not stated)	-12.8	89.3	-8.6	3.0	5.5	·
CCOc1ccc(Br)cc1S(=O)(=O)Nc1ccc(C(=O)OCC(=O)N(C)c2ccccc2)cc1	-1.1	103.0	1.9	26.6	-9.2	·
COc1ccc(NC(=O)c2cn(C)c(=O)c3cc(OC)c(OC)cc23)c(OC)c1	5.2	105.8	19.7*	11.3	-0.7	2.3
CN(C)C(=O)C(=O)c1c(-c2ccccc2)cc2ccccn12	-1.5	122.2	-3.5	37.3	-5.2	·
Nc1nonc1-c1nc2ccccc2n1CC(=O)Nc1ccccc1	0.0	99.6	33.1*	·	-8.0	2.3
Cc1ccc(NC(=O)Cn2c(=O)c3cccn3c3ccccc32)c(C)c1	0.4	132.2	45.7*	23.9	4.8	6.4
CC1CCCC(NCC(=O)Nc2ccc(C(N)=O)cc2)C1C (configuration not stated)	-1.5	94.5	-3.6	-2.6	-0.4	·
Cc1cc(C)c2sc(N(CCCN(C)C)C(=O)CN3C(=O)c4ccccc4C3=O)nc2c1	0.3	111.9	30.7*	11.0	19.6	-15.4
COc1ccc(Cl)cc1NC(=O)CSc1nc(NS(=O)(=O)c2ccc(C)cc2)cc(=O)[nH]1	-1.2	108.3	28.5*	15.8	2.1	1.5
CN(C)CCNC(=O)C1CCN(S(=O)(=O)c2ccc3ccccc3c2)CC1	-0.4	84.0	-4.5	28.7	1.0	·
O=C(/C=C/c1ccccc1)Nc1ccc(Br)cn1	-13.2	101.9	22.8*	-3.8	5.1	1.9
SMILES	GRIN3A LBD mod	Yeast superoxide	dFosB act-1	NALP1 yeast inh	UBC13 polyUb	dFosB act-2
CNc1c(NS(=O)(=O)c2ccc(C(C)(C)C)cc2)c(=O)oc2ccccc12	-1.5	89.7	60.1*	-9.7	2.3	0.6
Cc1ccc(C(=O)N2CC(=O)NC(=O)C2)cc1	0.3	94.2	7.6	8.1	-0.9	·
CCC(CC)C(=O)Nc1cccc(C(=O)Nc2ccc(S(N)(=O)=O)cc2)c1	-0.2	96.3	1.1	-1.2	6.5	·
N#CC1(NC(=O)COC(=O)c2cccc(-n3cnnn3)c2)CCCCC1	2.0	91.7	-7.1	·	1.9	·
COc1ccc(NC(=O)C2(c3ccc(NC(=O)c4ccc(C)cc4)cc3)CCCC2)cc1	2.8	89.1	23.4*	10.5	-0.3	0.2
CCn1cc(S(=O)(=O)Nc2cc(C(=O)OC)ccc2C)cn1	2.5	98.0	-1.3	-1.4	5.1	·
O=C(Cn1c(=O)n(-c2ccc(F)cc2)c(=O)c2sccc21)NC1CCCCC1	0.4	162.6	31.3*	-6.6	10.0	4.7
CCOc1ccc(NC(=O)Cn2cc(C(=O)CC)c3ccccc32)cc1	2.7	116.6	40.7*	-0.2	5.8	4.1
O=Cc1cn(-c2ccccc2)nc1-c1cc2cc(O)ccc2oc1=O	-8.3	102.5	24.8*	-27.8	-6.5	3.3
Cc1noc(C)c1C(=O)N(CC(=O)Nc1ccc(Cl)c(C(F)(F)F)c1)Cc1ccco1	-3.6	123.2	-20.6	·	-4.2	·
Cc1ccc2nc(-c3cccc(Br)c3)cc(C(=O)NC3=NCCS3)c2c1	5.9	108.3	43.9*	17.9	13.6	-0.8
CC(=O)Nc1ccc(NC(=O)COC(=O)c2ccc(S(=O)(=O)N(C)c3ccccc3)cc2)cc1	-1.2	·	37.6*	·	·	0.4
Cc1ccc(NC(=O)NNC(=O)c2cc3ccccc3cc2O)cc1C	6.5	103.2	54.2*	8.6	-4.4	4.1
O=C(NC1CCSc2ccccc21)c1ccccc1Br (configuration not stated)	-0.4	94.8	4.1	5.1	3.2	·
CN(CCC1CCOCC1)C(=O)CC1C(=O)NCCN1Cc1c(F)cccc1Cl (configuration not stated)	1.7	96.7	-2.5	6.4	1.3	·
CCc1ccc(C(=O)NNC(=O)c2ccc(OCC(=O)N3CCOCC3)c(OC)c2)cc1	-0.3	77.5	-8.9	·	3.4	·
Cc1ccccc1/C=N/Nc1ccnc2cc(Cl)ccc12	8.1	86.6	38.4*	51.0*	·	1.5
COc1ccc(Cl)cc1NC(=O)Cn1nnc(C(=O)NCCc2ccc(OC)c(OC)c2)c1N	-2.0	108.9	38.3*	23.5	10.7	5.7
O=C(NC1CCCCC1)[C@H](CSCc1ccccc1)N1Cc2ccccc2C1=O	1.4	93.9	-4.5	23.9	10.3	·
COc1ccc(C(CNC(=O)Nc2ccc(Cl)cc2)N2CCN(C)CC2)cc1 (configuration not stated)	-0.2	89.1	-13.3	41.8	11.2	·
O=C(Nc1cccnc1Cl)c1cc(-c2ccc(O)cc2)on1	5.3	107.3	29.4*	36.4	4.6	-25.3
COc1ccc(OC)c2sc(NC(=O)c3cccc(N4C(=O)CCC4=O)c3)nc12	2.5	92.8	67.5*	12.0	-11.3	2.3
CC(C)C(=O)Nc1cccc(NC(=S)NC(=O)c2ccc(Cl)cc2)c1	-9.3	96.5	27.5*	0.0	-1.9	0.6
CCCCNS(=O)(=O)c1ccc(NC(=O)c2c(-c3ccccc3Cl)noc2C)cc1	-0.1	107.7	-18.9	11.7	-7.7	·

Compound activity from PubChem.
